Reference: the supplement of paper PMC11732987, “Enantioselective OTUD7B fragment discovery through chemoproteomics screening and high-throughput optimisation” (Communications Chemistry, 2025)

Assays:
Assay in all cases: log2 ratio of Biotin-Ahx-Ub-VS probe labelling (fragment/DMSO); higher = less target engagement (more negative = stronger competition), active = hit call of the paper (q ≤ 0.05, log2 ratio ≤ -1)
Details in all cases: compound concentration: 200 uM; treatment time: 3 h
USP42 = target: T1, USP42 (UniProt Q9H9J4)
T1 sequence (whole entry): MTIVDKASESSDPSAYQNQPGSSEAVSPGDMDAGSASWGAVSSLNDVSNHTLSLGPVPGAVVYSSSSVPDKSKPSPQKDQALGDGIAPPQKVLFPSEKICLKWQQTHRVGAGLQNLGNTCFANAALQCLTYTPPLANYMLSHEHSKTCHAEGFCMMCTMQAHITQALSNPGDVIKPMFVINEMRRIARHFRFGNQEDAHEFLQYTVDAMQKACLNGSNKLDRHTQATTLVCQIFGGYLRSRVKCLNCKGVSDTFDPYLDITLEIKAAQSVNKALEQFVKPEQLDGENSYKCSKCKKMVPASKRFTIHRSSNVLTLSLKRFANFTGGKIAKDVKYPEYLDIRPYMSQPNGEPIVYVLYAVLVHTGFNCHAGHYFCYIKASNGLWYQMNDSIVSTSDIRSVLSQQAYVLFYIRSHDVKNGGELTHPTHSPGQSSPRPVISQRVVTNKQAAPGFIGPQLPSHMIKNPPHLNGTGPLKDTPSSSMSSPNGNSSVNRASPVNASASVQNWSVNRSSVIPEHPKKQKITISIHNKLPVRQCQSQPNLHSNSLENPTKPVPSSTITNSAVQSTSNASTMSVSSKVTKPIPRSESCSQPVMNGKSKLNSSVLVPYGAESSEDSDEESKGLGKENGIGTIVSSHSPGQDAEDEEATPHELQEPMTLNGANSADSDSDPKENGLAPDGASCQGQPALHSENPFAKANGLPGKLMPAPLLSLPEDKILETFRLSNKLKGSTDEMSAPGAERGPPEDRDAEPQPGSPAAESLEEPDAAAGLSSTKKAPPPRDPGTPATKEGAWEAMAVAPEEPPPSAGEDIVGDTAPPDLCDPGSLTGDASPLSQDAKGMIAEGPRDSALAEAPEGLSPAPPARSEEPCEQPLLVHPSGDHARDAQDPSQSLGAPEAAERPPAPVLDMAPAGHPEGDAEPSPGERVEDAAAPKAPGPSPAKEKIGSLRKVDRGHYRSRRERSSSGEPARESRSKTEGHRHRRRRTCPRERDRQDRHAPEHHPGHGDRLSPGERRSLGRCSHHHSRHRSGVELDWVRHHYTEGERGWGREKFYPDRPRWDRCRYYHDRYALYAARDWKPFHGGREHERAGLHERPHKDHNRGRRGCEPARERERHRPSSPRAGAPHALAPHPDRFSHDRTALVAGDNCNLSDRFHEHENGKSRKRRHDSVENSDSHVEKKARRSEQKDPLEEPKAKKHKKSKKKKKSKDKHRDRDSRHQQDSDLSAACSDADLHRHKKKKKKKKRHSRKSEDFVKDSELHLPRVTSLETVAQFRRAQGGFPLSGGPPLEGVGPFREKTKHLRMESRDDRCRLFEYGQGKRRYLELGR
Summary of the method: (§1)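 Labelled DUBs were enriched with NeutrAvidin, digested with LysC and trypsin, and run by diaPASEF LC-MS/MS. The labelling used Biotin-Ahx-Ub-VS at 0.5 µM final for 1 h on HEK293T lysate (495 µg per sample) previously treated in triplicate with fragment at 200 µM or vehicle for 3 h. Values are average log2 fragment/vehicle ratios by unpaired t-test on global-median-normalised Spectronaut quantities of proteins with ≥2 unique peptides.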

USP46 = USP46 (UniProt P62068)
Summary of the method: as §1

USP47 = target: T2, USP47 (UniProt Q96K76)
T2 sequence (whole entry): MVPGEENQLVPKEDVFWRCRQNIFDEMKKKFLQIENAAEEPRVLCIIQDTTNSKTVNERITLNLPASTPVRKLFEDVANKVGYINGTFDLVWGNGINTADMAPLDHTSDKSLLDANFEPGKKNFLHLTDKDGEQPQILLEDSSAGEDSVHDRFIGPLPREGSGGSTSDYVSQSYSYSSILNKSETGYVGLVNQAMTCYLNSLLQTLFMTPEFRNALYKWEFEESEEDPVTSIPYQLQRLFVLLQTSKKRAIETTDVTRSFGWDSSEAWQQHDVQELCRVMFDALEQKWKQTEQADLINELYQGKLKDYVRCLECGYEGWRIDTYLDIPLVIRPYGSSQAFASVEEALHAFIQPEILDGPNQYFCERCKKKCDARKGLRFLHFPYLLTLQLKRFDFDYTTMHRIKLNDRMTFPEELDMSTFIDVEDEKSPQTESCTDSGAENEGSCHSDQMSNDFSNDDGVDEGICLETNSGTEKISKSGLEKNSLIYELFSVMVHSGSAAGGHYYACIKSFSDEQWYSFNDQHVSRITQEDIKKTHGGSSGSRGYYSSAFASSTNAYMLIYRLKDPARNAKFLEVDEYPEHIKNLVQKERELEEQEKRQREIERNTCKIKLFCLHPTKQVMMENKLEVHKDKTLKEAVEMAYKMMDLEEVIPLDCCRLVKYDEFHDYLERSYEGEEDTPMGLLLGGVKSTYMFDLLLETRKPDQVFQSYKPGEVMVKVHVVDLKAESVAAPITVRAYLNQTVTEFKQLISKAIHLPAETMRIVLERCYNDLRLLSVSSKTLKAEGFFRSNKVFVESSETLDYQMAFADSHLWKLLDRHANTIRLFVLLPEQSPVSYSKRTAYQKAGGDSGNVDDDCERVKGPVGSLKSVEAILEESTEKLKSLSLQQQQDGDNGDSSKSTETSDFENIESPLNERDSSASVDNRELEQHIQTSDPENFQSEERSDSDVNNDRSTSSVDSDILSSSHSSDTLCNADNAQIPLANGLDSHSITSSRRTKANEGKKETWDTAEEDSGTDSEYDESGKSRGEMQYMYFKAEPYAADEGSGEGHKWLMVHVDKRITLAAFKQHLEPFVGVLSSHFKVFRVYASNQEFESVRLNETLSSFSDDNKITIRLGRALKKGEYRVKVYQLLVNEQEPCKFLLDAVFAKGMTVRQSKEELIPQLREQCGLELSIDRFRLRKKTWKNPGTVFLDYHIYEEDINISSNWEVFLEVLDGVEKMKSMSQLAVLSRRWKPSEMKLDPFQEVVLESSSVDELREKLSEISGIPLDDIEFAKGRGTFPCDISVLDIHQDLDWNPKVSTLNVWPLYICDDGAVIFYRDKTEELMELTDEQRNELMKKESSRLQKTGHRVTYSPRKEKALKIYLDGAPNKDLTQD
Summary of the method: as §1

USP48 = target: T3, USP48 (UniProt Q86UV5)
T3 sequence (whole entry): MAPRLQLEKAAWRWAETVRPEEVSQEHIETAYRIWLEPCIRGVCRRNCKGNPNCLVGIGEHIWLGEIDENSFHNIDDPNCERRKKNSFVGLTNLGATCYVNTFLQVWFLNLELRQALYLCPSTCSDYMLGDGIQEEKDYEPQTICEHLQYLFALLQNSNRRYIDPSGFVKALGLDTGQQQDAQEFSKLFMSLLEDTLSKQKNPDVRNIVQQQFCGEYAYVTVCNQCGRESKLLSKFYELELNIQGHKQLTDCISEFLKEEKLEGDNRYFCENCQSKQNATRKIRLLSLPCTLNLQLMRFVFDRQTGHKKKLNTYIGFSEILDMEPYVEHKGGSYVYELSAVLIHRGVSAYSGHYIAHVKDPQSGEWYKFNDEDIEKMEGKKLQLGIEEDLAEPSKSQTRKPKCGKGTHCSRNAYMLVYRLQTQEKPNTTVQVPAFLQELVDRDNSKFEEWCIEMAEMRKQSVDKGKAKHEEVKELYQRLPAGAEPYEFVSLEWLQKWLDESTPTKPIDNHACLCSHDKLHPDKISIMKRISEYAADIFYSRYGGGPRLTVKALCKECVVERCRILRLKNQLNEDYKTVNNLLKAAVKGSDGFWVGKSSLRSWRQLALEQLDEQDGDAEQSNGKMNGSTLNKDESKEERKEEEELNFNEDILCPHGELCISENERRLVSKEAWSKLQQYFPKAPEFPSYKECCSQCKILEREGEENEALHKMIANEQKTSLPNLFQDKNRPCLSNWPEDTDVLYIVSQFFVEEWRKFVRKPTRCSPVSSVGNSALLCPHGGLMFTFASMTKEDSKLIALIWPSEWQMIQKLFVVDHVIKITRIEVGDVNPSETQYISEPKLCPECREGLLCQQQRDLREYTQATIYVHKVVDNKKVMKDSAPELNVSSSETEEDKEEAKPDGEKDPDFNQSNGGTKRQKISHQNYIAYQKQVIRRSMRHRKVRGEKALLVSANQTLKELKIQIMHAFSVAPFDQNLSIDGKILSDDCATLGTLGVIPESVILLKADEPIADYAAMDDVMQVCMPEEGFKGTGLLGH
Summary of the method: as §1

USP5 = target: T4, USP5 (UniProt P45974)
T4 sequence (whole entry): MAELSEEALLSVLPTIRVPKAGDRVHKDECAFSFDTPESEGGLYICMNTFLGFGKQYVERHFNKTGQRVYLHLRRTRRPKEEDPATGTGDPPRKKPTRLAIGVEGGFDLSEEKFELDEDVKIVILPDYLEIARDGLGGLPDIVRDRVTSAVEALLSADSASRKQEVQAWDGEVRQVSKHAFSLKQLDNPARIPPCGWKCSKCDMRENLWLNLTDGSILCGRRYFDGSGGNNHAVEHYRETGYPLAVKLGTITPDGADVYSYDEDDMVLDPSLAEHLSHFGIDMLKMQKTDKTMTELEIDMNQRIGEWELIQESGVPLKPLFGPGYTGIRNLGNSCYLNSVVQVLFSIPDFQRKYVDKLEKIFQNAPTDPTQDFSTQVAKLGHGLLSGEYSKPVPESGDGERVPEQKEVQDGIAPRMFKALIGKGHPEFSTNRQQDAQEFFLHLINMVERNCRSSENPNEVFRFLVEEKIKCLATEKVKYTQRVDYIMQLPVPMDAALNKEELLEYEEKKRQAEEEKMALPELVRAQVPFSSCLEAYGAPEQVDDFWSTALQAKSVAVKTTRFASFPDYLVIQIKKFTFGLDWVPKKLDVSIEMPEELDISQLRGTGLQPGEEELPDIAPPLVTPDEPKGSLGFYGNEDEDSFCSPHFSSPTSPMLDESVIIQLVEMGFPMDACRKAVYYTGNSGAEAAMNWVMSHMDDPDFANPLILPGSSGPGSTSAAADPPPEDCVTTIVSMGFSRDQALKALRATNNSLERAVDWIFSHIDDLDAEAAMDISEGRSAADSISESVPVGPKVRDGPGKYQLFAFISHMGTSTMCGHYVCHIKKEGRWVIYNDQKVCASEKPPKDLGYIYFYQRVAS
Summary of the method: as §1

USP54 = USP54 (UniProt Q70EL1)
Summary of the method: as §1

USP7 = USP7 (UniProt Q93009)
Summary of the method: as §1

USP8 = target: T5, USP8 (UniProt P40818)
T5 sequence (whole entry): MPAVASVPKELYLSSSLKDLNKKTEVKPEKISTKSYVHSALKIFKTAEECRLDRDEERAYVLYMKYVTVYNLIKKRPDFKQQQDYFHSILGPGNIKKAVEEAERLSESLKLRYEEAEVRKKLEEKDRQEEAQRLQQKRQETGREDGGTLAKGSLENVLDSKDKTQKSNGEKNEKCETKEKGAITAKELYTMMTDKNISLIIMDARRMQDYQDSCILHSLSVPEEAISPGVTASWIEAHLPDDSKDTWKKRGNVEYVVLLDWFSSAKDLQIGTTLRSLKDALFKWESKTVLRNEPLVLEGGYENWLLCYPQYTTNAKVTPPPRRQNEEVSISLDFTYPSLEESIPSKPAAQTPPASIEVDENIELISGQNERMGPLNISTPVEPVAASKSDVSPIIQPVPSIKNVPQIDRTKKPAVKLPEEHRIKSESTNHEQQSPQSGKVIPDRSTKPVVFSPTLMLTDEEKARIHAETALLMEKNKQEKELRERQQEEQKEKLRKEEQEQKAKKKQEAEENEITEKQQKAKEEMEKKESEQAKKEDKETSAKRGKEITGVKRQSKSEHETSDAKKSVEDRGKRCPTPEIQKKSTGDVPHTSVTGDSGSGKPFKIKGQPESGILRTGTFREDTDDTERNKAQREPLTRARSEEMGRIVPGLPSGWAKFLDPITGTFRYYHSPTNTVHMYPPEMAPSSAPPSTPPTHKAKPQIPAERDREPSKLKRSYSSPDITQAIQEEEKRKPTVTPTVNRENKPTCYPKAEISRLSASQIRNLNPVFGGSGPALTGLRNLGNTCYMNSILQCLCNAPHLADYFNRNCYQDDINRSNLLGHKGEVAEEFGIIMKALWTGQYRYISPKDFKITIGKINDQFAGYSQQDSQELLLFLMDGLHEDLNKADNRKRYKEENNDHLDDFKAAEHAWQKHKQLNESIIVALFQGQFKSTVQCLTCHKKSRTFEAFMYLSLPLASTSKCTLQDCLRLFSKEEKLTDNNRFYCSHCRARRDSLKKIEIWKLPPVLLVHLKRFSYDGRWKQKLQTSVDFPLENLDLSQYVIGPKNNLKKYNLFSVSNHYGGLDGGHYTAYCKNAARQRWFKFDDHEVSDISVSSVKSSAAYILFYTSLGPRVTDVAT
Summary of the method: as §1

USP9X = USP9X (UniProt Q93008)
Summary of the method: as §1

UniProt O00487 = target: UniProt O00487
Summary of the method: as §1

Measured: log2 ratio of Biotin-Ahx-Ub-VS probe labelling

Sequence of USP7 (Q93009 whole entry, looked up): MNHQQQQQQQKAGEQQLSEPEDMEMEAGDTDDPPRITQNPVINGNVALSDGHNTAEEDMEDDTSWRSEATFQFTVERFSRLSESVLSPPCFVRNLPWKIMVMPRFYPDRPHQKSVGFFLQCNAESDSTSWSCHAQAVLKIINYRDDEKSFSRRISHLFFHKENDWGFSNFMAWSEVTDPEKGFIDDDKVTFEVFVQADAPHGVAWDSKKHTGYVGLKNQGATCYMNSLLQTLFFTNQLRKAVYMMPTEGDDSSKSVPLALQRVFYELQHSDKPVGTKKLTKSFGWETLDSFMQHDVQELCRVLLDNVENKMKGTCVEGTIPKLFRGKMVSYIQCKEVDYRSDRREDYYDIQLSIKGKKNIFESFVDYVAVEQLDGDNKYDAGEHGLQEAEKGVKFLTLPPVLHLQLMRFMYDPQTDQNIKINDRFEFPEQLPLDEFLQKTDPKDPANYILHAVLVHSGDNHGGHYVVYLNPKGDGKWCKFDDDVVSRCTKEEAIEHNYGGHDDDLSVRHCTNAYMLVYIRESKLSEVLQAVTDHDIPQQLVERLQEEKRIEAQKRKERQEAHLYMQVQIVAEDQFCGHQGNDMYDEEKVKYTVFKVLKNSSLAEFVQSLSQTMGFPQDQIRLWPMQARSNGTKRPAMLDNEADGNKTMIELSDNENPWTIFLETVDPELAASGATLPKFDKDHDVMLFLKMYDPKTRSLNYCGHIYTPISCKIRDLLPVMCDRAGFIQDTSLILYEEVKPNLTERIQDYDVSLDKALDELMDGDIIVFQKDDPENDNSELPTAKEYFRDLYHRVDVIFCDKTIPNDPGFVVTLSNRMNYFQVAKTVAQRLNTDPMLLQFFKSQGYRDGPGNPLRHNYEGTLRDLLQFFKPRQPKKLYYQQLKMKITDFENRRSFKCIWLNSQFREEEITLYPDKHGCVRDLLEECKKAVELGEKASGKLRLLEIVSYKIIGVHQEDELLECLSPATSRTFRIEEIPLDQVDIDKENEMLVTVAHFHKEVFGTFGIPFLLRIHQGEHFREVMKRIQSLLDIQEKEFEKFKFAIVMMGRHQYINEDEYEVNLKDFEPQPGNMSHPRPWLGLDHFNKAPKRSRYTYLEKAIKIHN
Sequence of USP9X (Q93008 whole entry): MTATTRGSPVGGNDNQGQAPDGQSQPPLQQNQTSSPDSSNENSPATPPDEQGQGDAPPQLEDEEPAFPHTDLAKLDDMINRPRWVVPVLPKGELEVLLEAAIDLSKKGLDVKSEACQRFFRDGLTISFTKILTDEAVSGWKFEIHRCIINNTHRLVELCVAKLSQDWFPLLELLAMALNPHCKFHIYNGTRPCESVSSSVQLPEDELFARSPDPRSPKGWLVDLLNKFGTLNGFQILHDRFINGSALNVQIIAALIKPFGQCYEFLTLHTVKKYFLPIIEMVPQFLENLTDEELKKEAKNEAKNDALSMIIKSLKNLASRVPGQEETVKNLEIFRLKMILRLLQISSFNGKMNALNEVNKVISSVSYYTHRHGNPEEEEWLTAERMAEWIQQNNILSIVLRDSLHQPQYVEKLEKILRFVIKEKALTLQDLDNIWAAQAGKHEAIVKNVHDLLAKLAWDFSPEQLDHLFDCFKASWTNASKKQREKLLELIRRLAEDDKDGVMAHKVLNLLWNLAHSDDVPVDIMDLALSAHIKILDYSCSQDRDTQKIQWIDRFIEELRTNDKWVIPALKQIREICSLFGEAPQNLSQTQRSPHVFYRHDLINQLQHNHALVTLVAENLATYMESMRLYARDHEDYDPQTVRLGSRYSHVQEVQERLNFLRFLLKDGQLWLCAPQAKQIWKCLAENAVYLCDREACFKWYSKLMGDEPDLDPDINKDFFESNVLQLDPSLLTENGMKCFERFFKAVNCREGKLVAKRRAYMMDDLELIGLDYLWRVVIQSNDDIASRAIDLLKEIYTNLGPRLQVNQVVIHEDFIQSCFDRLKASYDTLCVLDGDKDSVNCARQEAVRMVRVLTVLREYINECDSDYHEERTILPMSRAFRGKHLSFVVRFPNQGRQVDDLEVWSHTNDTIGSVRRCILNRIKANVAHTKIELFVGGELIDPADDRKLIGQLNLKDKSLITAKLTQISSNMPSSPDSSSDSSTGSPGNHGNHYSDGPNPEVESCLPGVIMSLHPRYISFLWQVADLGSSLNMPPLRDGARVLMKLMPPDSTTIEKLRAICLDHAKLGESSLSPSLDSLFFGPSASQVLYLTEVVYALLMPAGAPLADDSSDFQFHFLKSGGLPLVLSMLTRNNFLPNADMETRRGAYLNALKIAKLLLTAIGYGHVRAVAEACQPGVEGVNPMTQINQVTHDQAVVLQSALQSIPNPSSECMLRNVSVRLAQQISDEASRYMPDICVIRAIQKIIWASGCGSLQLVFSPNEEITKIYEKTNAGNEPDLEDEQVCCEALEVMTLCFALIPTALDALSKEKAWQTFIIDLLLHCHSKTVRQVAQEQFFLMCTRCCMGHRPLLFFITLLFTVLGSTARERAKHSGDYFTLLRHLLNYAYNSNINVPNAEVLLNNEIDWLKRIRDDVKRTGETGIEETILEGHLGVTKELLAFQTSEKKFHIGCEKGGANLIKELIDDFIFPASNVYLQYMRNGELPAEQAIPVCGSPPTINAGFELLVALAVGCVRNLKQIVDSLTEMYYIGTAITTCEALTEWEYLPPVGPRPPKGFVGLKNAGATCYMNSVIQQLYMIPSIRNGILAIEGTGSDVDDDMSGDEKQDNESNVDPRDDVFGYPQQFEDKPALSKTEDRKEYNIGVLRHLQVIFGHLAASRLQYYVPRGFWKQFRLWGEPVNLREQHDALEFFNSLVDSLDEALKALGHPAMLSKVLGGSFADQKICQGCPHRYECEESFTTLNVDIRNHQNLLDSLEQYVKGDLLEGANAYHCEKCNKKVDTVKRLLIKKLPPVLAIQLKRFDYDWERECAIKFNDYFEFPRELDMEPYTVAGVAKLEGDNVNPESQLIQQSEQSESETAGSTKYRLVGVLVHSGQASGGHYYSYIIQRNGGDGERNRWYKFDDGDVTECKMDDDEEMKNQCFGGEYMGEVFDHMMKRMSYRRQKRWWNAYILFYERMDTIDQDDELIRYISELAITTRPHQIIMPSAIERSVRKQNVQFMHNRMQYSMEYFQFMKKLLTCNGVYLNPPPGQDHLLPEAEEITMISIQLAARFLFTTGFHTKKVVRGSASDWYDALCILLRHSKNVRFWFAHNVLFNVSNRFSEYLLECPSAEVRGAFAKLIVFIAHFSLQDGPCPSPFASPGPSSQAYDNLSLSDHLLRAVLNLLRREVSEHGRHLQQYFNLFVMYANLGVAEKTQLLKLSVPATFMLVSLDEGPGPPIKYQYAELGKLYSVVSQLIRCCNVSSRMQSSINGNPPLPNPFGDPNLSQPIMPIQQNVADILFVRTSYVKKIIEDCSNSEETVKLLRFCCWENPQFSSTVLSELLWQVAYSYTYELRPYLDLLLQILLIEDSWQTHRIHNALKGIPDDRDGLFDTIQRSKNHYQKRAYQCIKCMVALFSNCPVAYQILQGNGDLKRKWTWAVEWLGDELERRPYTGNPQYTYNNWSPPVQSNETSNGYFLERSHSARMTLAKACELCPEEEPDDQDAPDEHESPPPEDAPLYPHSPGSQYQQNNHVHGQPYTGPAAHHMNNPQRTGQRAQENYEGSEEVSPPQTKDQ
Sequence of USP46 (P62068 whole entry): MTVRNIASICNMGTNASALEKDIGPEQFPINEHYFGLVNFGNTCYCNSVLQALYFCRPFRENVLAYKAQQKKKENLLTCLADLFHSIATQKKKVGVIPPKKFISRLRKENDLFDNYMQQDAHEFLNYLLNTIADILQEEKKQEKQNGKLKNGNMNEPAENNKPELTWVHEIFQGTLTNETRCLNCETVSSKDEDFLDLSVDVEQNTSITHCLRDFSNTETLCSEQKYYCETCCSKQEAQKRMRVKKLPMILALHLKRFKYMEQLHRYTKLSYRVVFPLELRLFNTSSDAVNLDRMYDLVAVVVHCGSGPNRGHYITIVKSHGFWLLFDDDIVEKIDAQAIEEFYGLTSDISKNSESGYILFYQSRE
Sequence of UniProt O00487 (O00487 whole entry): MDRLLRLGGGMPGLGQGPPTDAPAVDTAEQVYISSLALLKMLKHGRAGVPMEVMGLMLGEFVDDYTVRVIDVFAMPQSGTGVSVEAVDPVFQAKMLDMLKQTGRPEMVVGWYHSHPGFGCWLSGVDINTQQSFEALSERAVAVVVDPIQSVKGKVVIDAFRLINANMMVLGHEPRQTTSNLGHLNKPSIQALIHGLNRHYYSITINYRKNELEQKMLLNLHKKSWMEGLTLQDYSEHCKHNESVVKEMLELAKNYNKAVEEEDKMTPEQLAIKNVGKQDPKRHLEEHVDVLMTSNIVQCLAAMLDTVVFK

O=C(CCl)NCc1noc(C2CC2)n1
inactive: USP42 -0.112 | USP46 -0.0864 | USP47 -0.0714 | USP48 -0.135 | USP5 -0.183 | USP54 1.02 | USP7 -0.262 | USP8 -0.421 | USP9X -0.268 | UniProt O00487 -0.16
